Measurements as given in PubChem BioAssay (EPA / NIEHS).
Activity calls are given as the source filed them. The calls were made as follows: active = hit-call score of the fitted dose curve at least 0.9, where 1 is the maximum; inactive = score below 0.9.

Key:
[1] = read-out: Interferon-gamma inducible Protein 10 (IP10), CXCL10 (gene 3627); test: BSK_BE3C_IP10: BioMAP Diversity Plus: BE3C Assay for Interferon-gamma inducible Protein 10 (IP10) Biomarker Activity (AID 2283034); conditions: primary human bronchial epithelial cells; actives raise or lower the signal
Procedure, shortened: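 IP-10 quantified by ELISA serves as the endpoint. Cells: primary human bronchial epithelium, read 24 h after compound addition. Activity is derived by bidirectional fitting with DMSO as negative control.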

[2] = read-out: Monokine induced gamma interferon (MIG), CXCL9 (gene 4283); test: BSK_BE3C_MIG: BioMAP Diversity Plus: BE3C Assay for Monokine induced gamma interferon (MIG) Biomarker Activity (AID 2283035); conditions: primary human bronchial epithelial cells; actives raise or lower the signal
Procedure, shortened: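 hu bronchial epithelial 1° cells, 24 h cpd; MIG by ELISA; bidirectional fit, DMSO = baseline.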

[3] = read-out: Transforming growth factor beta 1 (TGFb1), TGFB1 (gene 7040); test: BSK_BE3C_TGFb1: BioMAP Diversity Plus: BE3C Assay for Transforming growth factor beta 1 (TGFb1) Biomarker Activity (AID 2283036); conditions: primary human bronchial epithelial cells; actives raise or lower the signal
Procedure, shortened: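 Bronchial epithelial primary cells are treated with test chemical, then TGF-b1 is quantified by ELISA after 24 hours. Values derive from bidirectional fitting against DMSO, with cytotoxicity checked by SRB staining in parallel cultures.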

[4] = read-out: Plasminogen activator inhibitor-1 (PAI1), SERPINE1 (gene 5054); test: BSK_BE3C_PAI1: BioMAP Diversity Plus: BE3C Assay for Plasminogen activator inhibitor-1 (PAI1) Biomarker Activity (AID 2283037); conditions: primary human bronchial epithelial cells; actives raise or lower the signal
Procedure, shortened: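 Values derive from bidirectional fitting against DMSO baseline of PAI-1 levels, measured by ELISA in human bronchial epithelial cells 24 h after compound addition.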

[5] = read-out: urokinase plasminogen activator (uPA), PLAU (gene 5328); test: BSK_BE3C_uPA: BioMAP Diversity Plus: BE3C Assay for urokinase plasminogen activator (uPA) Biomarker Activity (AID 2283038); conditions: primary human bronchial epithelial cells; actives raise or lower the signal
Procedure, shortened: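 Measured by ELISA: uPA from human primary bronchial epithelial cells 24 h after chemical treatment. Values derive from bidirectional curve fitting with DMSO serving as negative control. Total protein by SRB staining in parallel wells flagged overt cytotoxicity.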

[6] = read-out: Urokinase-type plasminogen activator receptor (uPAR), PLAUR (gene 5329); test: BSK_BE3C_uPAR: BioMAP Diversity Plus: BE3C Assay for Urokinase-type plasminogen activator receptor (uPAR) Biomarker Activity (AID 2283039); conditions: primary human bronchial epithelial cells; actives raise or lower the signal
Procedure, shortened: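 Steps: dose human primary bronchial epithelial cells, incubate 24 h, measure uPAR by ELISA, then fit gain- or loss-of-signal response bidirectionally relative to DMSO.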

[7] = read-out: Interleukin-6 (IL6), IL6 (gene 3569); test: BSK_CASM3C_IL6: BioMAP Diversity Plus: CASM3C Assay for Interleukin-6 (IL6) Biomarker Activity for (AID 2283040); conditions: primary human coronary artery smooth muscle cells; actives raise or lower the signal
[8] = read-out: Tissue plasminogen activator (tPA), PLAT (gene 5327); test: BSK_BE3C_tPA: BioMAP Diversity Plus: BE3C Assay for Tissue plasminogen activator (tPA) Biomarker Activity (AID 2283041); conditions: primary human bronchial epithelial cells; actives raise or lower the signal
Procedure, shortened: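 Gain- or loss-of-signal in tPA, measured by ELISA, derived by bidirectional fitting against DMSO. Cells: human primary bronchial epithelial; read at 24 h after chemical dosing.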

[9] = read-out: Interleukin-8 (IL8), CXCL8 (gene 3576); test: BSK_CASM3C_IL8: BioMAP Diversity Plus: CASM3C Assay for Interleukin-8 (IL8) Biomarker Activity (AID 2283042); conditions: primary human coronary artery smooth muscle cells; actives raise or lower the signal;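 also: IL-8 protein level quantified by ELISA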
[10] = read-out: Human Leukocyte Antigen - DR isotype (HLADR), HLA-DRA (gene 3122); test: BSK_CASM3C_HLADR: BioMAP Diversity Plus: CASM3C Assay for Human Leukocyte Antigen - DR isotype (HLADR) Biomarker Activity (AID 2283043); conditions: primary human coronary artery smooth muscle cells; actives raise or lower the signal;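 also: cell-surface HLA-DR protein level quantified by ELISA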
[11] = read-out: Macrophage colony-stimulating factor (MCSF), CSF1 (gene 1435); test: BSK_CASM3C_MCSF: BioMAP Diversity Plus: CASM3C Assay for Macrophage colony-stimulating factor (MCSF) Biomarker Activity (AID 2283044); conditions: primary human coronary artery smooth muscle cells; actives raise or lower the signal;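 also: M-CSF protein amount quantified by ELISA after 24 h exposure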
[12] = read-out: Low-density lipoprotein receptor (LDLR), LDLR (gene 3949); test: BSK_CASM3C_LDLR: BioMAP Diversity Plus: CASM3C Assay for Low-density lipoprotein receptor (LDLR) Biomarker Activity (AID 2283045); conditions: primary human coronary artery smooth muscle cells; actives raise or lower the signal;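 also: LDLR protein level on the cell surface quantified by ELISA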
[13] = read-out: Monocyte Chemoattractant Protein-1 (MCP1), CCL2 (gene 6347); test: BSK_CASM3C_MCP1: BioMAP Diversity Plus: CASM3C Assay for Monocyte Chemoattractant Protein-1 (MCP1) Biomarker Activity (AID 2283046); conditions: primary human coronary artery smooth muscle cells; actives raise or lower the signal;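 also: MCP-1 level quantified by ELISA 24 h after dosing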
[14] = BSK_CASM3C_Proliferation: Cell Proliferation Assessment in the BioMAP Diversity Plus: CASM3C Assay (AID 2283047); conditions: primary human coronary artery smooth muscle cells;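 also: sulforhodamine B total protein stain as relative cell number at 560 nm; sub-confluent cells exposed 48 h before staining; fitted both ways against DMSO so gain or loss of cell number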
[15] = read-out: Monokine induced gamma interferon (MIG), CXCL9 (gene 4283); test: BSK_CASM3C_MIG: BioMAP Diversity Plus: CASM3C Assay for Monokine induced gamma interferon (MIG) Biomarker Activity (AID 2283048); conditions: primary human coronary artery smooth muscle cells; actives raise or lower the signal;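 also: MIG protein level measured by ELISA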
[16] = read-out: serum amyloid A (SAA), SAA1 (gene 6288); test: BSK_CASM3C_SAA: BioMAP Diversity Plus: CASM3C Assay for serum amyloid A (SAA) Biomarker Activity (AID 2283049); conditions: primary human coronary artery smooth muscle cells; actives raise or lower the signal;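 also: SAA protein level quantified by ELISA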
[17] = BSK_CASM3C_SRB: Viability Assessment in the BioMAP Diversity Plus: CASM3C Assay (AID 2283050); conditions: primary human coronary artery smooth muscle cells;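 also: total protein by SRB staining as cytotoxicity measure in parallel cultures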
[18] = read-out: Thrombomodulin, THBD (gene 7056); test: BSK_CASM3C_Thrombomodulin: BioMAP Diversity Plus: CASM3C Assay for Thrombomodulin Biomarker Activity (AID 2283051); conditions: primary human coronary artery smooth muscle cells; actives raise or lower the signal;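 also: thrombomodulin protein level measured by ELISA 24 h after dosing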
[19] = read-out: Tissue Factor, F3 (gene 2152); test: BSK_CASM3C_TissueFactor: BioMAP Diversity Plus: CASM3C Assay for Tissue Factor Biomarker Activity (AID 2283052); conditions: primary human coronary artery smooth muscle cells; actives raise or lower the signal;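 also: cell surface tissue factor protein level read by ELISA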
[20] = read-out: Interferon-gamma inducible Protein 10 (IP10), CXCL10 (gene 3627); test: BSK_hDFCGF_IP10: BioMAP Diversity Plus: hDFCGF Assay for Interferon-gamma inducible Protein 10 (IP10) Biomarker Activity (AID 2283053); conditions: primary human foreskin fibroblasts; actives raise or lower the signal
Procedure, shortened: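 Cells: human dermal foreskin fibroblasts. Exposure: 24 h post-dosing. Detection: IP-10 ELISA, with values expressed against DMSO controls and fitted in both directions.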

Measured: AC50

ClC(Cl)=C(c1ccc(Cl)cc1)c1ccccc1Cl
inactive: [3] | [7] | [8] | [9] | [15] | [16] | [18]
active: [1] 10.7 µM | [2] 26.4 µM | [4] 10.3 µM | [5] 20 µM | [6] 8.34 µM | [10] 26.1 µM | [11] 16.7 µM | [12] 23.5 µM | [13] 20 µM | [14] 30 µM | [17] 28.2 µM | [19] 24 µM | [20] 3.72 µM

CCCCC(CC)COP(=O)(Oc1ccccc1)Oc1ccccc1 (stereo not given)
active: [1] 20 µM | [8] 3.09 µM | [17] 20 µM | [20] 4.03 µM
inactive: all other assays above

CCCCCCCc1ccc(O)cc1
active: [1] 35 µM | [2] 37.6 µM | [3] 37.3 µM | [4] 39.3 µM | [5] 39.1 µM | [6] 39.3 µM | [8] 32.2 µM | [9] 23 µM | [10] 35.3 µM | [11] 35.5 µM | [12] 31.2 µM | [14] 37 µM | [15] 35.3 µM | [16] 34.4 µM | [17] 39 µM | [20] 22.6 µM
inactive: [7] | [13] | [18] | [19]

CC(C)Nc1ccc(Nc2ccccc2)cc1
inactive: [4] | [6] | [8]
active: [1] 6.69 µM | [2] 20 µM | [3] 20 µM | [5] 20 µM | [7] 33.4 µM | [9] 34.1 µM | [10] 20 µM | [11] 20 µM | [12] 31.8 µM | [13] 32.9 µM | [14] 20 µM | [15] 28.2 µM | [16] 32.8 µM | [17] 26.3 µM | [18] 36.6 µM | [19] 13.4 µM | [20] 5.88 µM

CCC1(c2ccccc2)C(=O)N=C(O)NC1=O (stereo not given)
inactive: all assays above

ClC(Cl)c1ccccc1
inactive: all assays above

Nc1ccc(Cl)cc1
inactive: all assays above

CC(C)(C)OOC(C)(C)C
inactive: all assays above

COP(=O)(O)OC
inactive: all assays above

Cc1ccc(N)cc1N
inactive: all assays above

CCCCOCCOP(=O)(OCCOCCCC)OCCOCCCC
active: [7] 8.79 µM | [19] 1.99 µM
inactive: all other assays above

N#Cc1c(-c2ccc(Cl)cc2)[nH]c(C(F)(F)F)c1Br
active: [1] 4.45 µM | [2] 25.4 µM | [3] 0.0307 µM | [6] 0.656 µM | [7] 1.18 µM | [9] 0.277 µM | [10] 0.36 µM | [11] 20 µM | [12] 20 µM | [13] 0.0939 µM | [14] 0.779 µM | [15] 11.5 µM | [16] 6.57 µM | [17] 0.865 µM | [19] 0.224 µM | [20] 20 µM
inactive: [4] | [5] | [8] | [18]

Nc1ccc2ccccc2c1
active: [18] 12.5 µM
inactive: all other assays above
